The list is not random: actives were taken first. Their share in the collection is about 5.7%.
Myeloid diff MLP = promotes myeloid progenitor differentiation | calls only at 10 µM | AID 624256 | ER-HoxA9 myeloid progenitors, lysozyme-GFP differentiation, flow cytometry | 360,000 compounds, 1% hits;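 active = normalized GFP-positive differentiation at or above the plate's own cutoff, the solvent-only control mean plus 3 SD; inconclusive = no clear call, values can overlap the other calls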;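 note: cells exposed to compound for four days before flow analysis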
rCAG RNA binder = binds r(CAG) RNA repeats. r(CAG) RNA repeat, TO-PRO-1 dye displacement fluorescence. inhibition, % at 3 µM. 370,000 compounds, 1.3% hits. AID 651821;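 active = inhibition above the plate cutoff, the mean of all test compounds on that plate plus 3 SD, cut at about 35% in these data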;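 note: 0% = DMSO alone and 100% = 100 µM mitoxantrone as full dye displacement; higher means more dye released from RNA so lower well fluorescence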
NR3A LBD binder = NR3A (human) ligand-binding domain modulation; NR3A LBD differential scanning fluorimetry, Tm shift; 0% = protein alone, 100% = glycine-bound protein; Tm shift relative to glycine control, % at 25 µM; 340,000 compounds, 2.5% hits; AID 1259313;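 active = melting temperature shift of at least 10% of the positive control shift, at one fixed dose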
MPTP inh = blocks calcium-induced mitochondrial swelling | isolated mouse mitochondria, Ca2+ swelling absorbance, 30 min | inhibition, % at 10 µM | 360,000 compounds, 1.4% hits | AID 602449;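 active = inhibition of 50% or more, scaled per plate between neutral and stimulator controls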;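 note: 0% = DMSO wells given calcium and 100% = 1 mM EGTA wells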
FAS TE block = inhibitors of human fatty acid synthase thioesterase domain | P49327 | recombinant FAS-TE, OMFH fluorogenic substrate, fluorescence endpoint | inhibition, % at 15 µM | 360,000 compounds, 0.67% hits;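 active = compounds whose normalised, plate-corrected inhibition of enzyme fluorescence in the single-dose primary screen is 50% or more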;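 note: 0% = DMSO with enzyme and 100% = substrate without enzyme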
Target sequence (P49327 whole entry, looked up, the tested form may be a part): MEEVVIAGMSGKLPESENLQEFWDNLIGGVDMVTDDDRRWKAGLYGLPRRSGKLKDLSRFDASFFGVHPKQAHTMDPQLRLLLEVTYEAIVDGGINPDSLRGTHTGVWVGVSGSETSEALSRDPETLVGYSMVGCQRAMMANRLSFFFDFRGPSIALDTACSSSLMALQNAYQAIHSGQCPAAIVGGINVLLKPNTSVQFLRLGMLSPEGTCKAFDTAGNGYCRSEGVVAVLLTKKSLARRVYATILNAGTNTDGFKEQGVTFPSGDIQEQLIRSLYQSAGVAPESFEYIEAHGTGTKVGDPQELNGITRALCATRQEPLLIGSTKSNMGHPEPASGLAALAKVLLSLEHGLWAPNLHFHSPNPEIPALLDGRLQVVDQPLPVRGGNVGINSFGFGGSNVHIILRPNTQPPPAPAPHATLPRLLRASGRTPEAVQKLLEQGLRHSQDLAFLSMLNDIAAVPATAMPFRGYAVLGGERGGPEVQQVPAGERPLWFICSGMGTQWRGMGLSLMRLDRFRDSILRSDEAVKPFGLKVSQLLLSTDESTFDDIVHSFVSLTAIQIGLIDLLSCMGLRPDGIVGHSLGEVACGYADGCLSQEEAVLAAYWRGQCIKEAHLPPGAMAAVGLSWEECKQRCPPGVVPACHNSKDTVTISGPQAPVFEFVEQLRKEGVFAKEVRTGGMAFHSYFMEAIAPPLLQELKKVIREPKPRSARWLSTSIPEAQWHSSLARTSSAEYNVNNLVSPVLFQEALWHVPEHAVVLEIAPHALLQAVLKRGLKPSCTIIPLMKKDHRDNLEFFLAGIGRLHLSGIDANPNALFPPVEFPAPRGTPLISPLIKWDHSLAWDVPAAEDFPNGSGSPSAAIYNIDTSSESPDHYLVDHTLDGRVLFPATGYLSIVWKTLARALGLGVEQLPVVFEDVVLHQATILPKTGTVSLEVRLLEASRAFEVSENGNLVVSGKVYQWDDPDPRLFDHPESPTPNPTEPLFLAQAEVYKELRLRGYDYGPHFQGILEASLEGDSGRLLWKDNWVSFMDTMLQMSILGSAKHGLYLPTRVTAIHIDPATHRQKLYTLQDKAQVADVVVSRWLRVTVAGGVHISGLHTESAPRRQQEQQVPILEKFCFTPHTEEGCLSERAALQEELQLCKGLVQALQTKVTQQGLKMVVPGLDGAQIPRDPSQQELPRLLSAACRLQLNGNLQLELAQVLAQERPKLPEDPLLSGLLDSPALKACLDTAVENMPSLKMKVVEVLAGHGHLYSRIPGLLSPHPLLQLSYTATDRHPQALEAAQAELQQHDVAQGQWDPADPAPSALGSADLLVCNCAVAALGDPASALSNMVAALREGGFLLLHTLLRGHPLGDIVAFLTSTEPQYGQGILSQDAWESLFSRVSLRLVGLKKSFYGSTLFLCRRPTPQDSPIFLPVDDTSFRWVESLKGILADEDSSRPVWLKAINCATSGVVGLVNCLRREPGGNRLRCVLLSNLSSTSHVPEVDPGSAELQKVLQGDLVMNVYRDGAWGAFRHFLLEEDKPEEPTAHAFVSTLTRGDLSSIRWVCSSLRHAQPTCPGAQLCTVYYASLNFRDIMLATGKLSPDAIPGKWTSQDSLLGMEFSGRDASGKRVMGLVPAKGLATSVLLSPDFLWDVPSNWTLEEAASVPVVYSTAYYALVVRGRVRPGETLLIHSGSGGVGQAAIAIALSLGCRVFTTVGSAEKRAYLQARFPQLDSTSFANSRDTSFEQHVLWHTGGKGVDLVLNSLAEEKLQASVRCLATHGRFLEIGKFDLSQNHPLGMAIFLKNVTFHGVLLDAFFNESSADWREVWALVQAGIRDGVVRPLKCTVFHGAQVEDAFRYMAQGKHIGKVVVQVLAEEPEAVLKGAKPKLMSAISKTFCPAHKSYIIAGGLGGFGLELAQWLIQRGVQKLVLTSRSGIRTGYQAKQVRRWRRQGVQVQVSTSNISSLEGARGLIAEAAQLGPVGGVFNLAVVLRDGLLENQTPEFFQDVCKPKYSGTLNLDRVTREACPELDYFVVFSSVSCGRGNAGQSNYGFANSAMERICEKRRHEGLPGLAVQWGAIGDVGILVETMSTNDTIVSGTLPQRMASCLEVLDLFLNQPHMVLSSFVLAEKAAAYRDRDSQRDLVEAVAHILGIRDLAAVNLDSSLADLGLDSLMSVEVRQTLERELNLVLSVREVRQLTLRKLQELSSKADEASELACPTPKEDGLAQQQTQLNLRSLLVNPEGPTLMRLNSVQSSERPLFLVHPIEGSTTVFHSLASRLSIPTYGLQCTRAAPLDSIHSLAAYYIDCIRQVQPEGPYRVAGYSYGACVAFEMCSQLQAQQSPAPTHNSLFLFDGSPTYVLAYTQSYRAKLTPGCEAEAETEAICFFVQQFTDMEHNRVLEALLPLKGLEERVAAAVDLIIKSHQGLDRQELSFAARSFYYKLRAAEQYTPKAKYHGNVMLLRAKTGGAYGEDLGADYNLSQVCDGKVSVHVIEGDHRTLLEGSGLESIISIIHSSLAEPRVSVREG
rCAG bind conf = r(CAG) RNA repeat binding, confirmation. TO-PRO-1 dye displacement fluorescence. 4,300 compounds, 70% hits. shares compounds with rCAG RNA binder. inhibition, % at 3 µM;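 active = inhibition above a per-plate cutoff, the mean inhibition of sample wells plus 3 SD, cut at about 35% in these data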;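 note: loss of TO-PRO-1 fluorescence as compound displaces dye from 1x1 AA loop RNA; 0% = DMSO only wells and 100% = 100 µM mitoxantrone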
DNA CAG counter = disrupts DNA CAG TO-PRO-1 complex, flagging rCAG hits; shares compounds with rCAG RNA binder; d(CAG) DNA oligo TO-PRO-1 dye displacement, fluorescence; inhibition, % at 3 µM; 4,300 compounds, 94% hits; AID 652068;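 active = inhibition above its plate's cutoff, the mean test-well inhibition plus 3 SD, cut at about 4.8% in these data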;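 note: 0% = DNA dye mix with DMSO and 100% = 100 µM mitoxantrone; hits displace the dye from DNA and so lower well fluorescence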
dCAG dye DR = disrupts DNA CAG TO-PRO-1 complex in dose response. shares compounds with rCAG RNA binder. DNA CAG/GTC duplex TO-PRO-1 dye displacement fluorescence. IC50, µM. 250 compounds, 20% hits. AID 686960; in the data active = IC50 below about 10 µM
An asterisk follows results filed as active; i = inactive; ? = inconclusive; nt = not tested or not shown.

SMILES | Myeloid diff MLP | rCAG RNA binder | NR3A LBD binder | MPTP inh | FAS TE block | rCAG bind conf | DNA CAG counter | others
Cc1ccc(S(=O)(=O)Nc2ccc(Br)cc2C(NCC(=O)O)c2ccccc2)cc1 (configuration not stated) | i | 72.7* | 1.2 | 1.2 | -5.5 | 74.5* | 26.0* | dCAG dye DR=i
O=C(O)c1ccccc1-n1ncc2c1/C(=C/c1ccc(Cl)cc1)CC2 | nt | 38.2* | nt | nt | nt | 34.2 | 10.6*
Cc1ccc(-n2nnnc2SCC(=O)NC(C(=O)O)(c2ccccc2)c2ccccc2)cc1C | i | 38.0* | -1.0 | 0.7 | -0.9 | 38.4* | 10.3*
Cc1cc(C)n2nc(-c3ccc(Br)cc3)cc2n1 | i | 3.1 | 0.1 | 0.5 | 9.5 | nt | nt
N#Cc1c(-c2ccccc2)nc(SCC(=O)Nc2ccccc2F)[nH]c1=O | i | 44.0* | -8.4 | -2.4 | -4.4 | 31.6 | 8.2*
N=c1n(CCCOc2ccccc2Cl)c2ccccc2n1CC(N)=O | i | 5.9 | -1.7 | -0.2 | -5.9 | nt | nt
CCCN1C(=O)/C(=C/c2ccncc2)SC1=S | i | 2.0 | -1.3 | -1.8 | -5.4 | nt | nt
N#CCCn1cc(/C=N/O)c(-c2ccc(F)cc2)n1 | i | 1.1 | -2.7 | -0.5 | -6.5 | nt | nt
Cc1ccc([C@H]2C(C(=O)O)=CC[C@@H](c3ccc4c(c3)OCO4)N2S(=O)(=O)c2ccc(C)cc2)cc1 | i | 63.4* | 4.7 | 0.7 | -5.9 | 61.5* | 22.3*
Cc1cccc(NC(=O)CN2C(=O)S/C(=C\c3ccc(O)c([N+](=O)[O-])c3)C2=O)c1 | i | 83.0* | 1.2 | 2.0 | 7.2 | 57.1* | 20.3*
O=C(N/N=C/c1ccc(-c2cccc([N+](=O)[O-])c2)o1)c1ccc([N+](=O)[O-])cc1 | i | 4.8 | 3.4 | -0.2 | 26.5 | nt | nt
Cc1ccc(N2CCN(/N=C/c3ccncc3)CC2)cc1 | i | -6.2 | 0.2 | 4.3 | 0.2 | nt | nt
COc1cc(/C=C2/SC(=S)N(c3c(C)n(C)n(-c4ccccc4)c3=O)C2=O)ccc1O | i | 6.8 | 0.7 | 11.6 | -3.9 | nt | nt
Cc1ccc(S(=O)(=O)N2[C@@H](c3ccc(Cl)cc3)C(C(=O)O)=CC[C@H]2c2ccc3c(c2)OCO3)cc1 | i | 54.4* | -1.9 | -0.1 | 0.9 | 60.0* | 22.6*
Cc1cccc(C)c1NC(=O)C1(C)CCC(=O)N1C1CC1 (configuration not stated) | i | 1.8 | nt | -2.4 | -11.0 | nt | nt
Cc1c(O)nc(SCC(=O)Nc2ccc3c4c(cccc24)CC3)n(-c2ccc(F)cc2)c1=O | i | 45.5* | -1.0 | 3.8 | -6.0 | 29.8 | 8.3*
CCN(CC)c1ccc(NC(=O)CSc2nnc(SCc3ccc(Cl)cc3)s2)cc1 | nt | 5.7 | nt | nt | nt | nt | nt
O=c1cc(CSc2ccc(Cl)cc2)[nH]c2[nH]n(-c3ccccc3)c(=O)c12 | i | 55.5* | 0.9 | 1.7 | 0.6 | 35.8* | 12.9*
Cc1c(N=Cc2ccco2)c(=O)n(-c2ccccc2)n1C | i | -5.7 | -1.7 | 0.7 | -2.6 | nt | nt
COc1cc(/C=N/N=C2/NC(=O)C(CC(=O)O)S2)ccc1OCc1cccc(Cl)c1 (configuration not stated) | i | 43.5* | 0.7 | -0.8 | -6.9 | 26.5 | 5.5*
Cc1cc(C)c2sc(NNC(=O)c3ccc(S(=O)(=O)N4CCc5ccccc5C4)cc3)nc2c1 | ? | 48.2* | 3.9 | 6.7 | 13.5 | 58.9* | 29.1*
Cc1nc(-c2ccc(S(=O)(=O)Nc3ccc(Br)cc3Cl)s2)cs1 | i | 74.2* | 9.3 | 26.0 | 16.3 | 65.5* | 26.6*
COCCCNC(=O)CSc1nnc(-c2ccncc2)n1-c1ccc(OC)cc1 | nt | -0.1 | nt | nt | nt | nt | nt
Cc1nnsc1SCCNC(=O)c1ccc(F)cc1 | i | 1.0 | 1.8 | -1.2 | -11.5 | nt | nt
Cc1ccc(NC(=O)C2CCCC2)cc1Cl | i | -3.0 | -1.0 | 4.1 | 2.3 | nt | nt
SMILES | Myeloid diff MLP | rCAG RNA binder | NR3A LBD binder | MPTP inh | FAS TE block | rCAG bind conf | DNA CAG counter | others
CC(=O)N1CCN(C(=O)CN2C(=O)NC(C)(c3ccc4ccccc4c3)C2=O)CC1 (configuration not stated) | i | 1.1 | -0.3 | 0.1 | -8.1 | nt | nt
C[C@@H]1COc2cccc(N3CCCC3)c2S(=O)(=O)N1 | nt | 2.0 | nt | nt | nt | nt | nt
O=C(CSc1nc2ccccc2[nH]1)NN=Cc1ccccc1C(=O)O | nt | 1.5 | nt | nt | nt | nt | nt
Cc1ccc2nc(Cl)c(/C=N/n3c(C)nnc3C)cc2c1 | i | -1.2 | 0.3 | 1.3 | -4.7 | nt | nt
CCC1=C(C)CN(C(=O)NCCc2ccc(S(=O)(=O)NC(=O)NC3CCC(C)CC3)cc2)C1=O (configuration not stated) | i | 41.6* | -0.5 | -0.1 | -0.8 | 32.8 | 5.0*
CC(=O)NNc1cc(C)nc(N)n1 | i | 65.9* | -1.2 | 1.6 | -2.8 | 3.3 | 1.4
CC1(C)CC(=O)N(CC(=O)N2CCN(c3ccc(F)cc3)CC2)c2ccccc2S1(=O)=O | nt | 3.6 | nt | nt | nt | nt | nt
COc1cc(OC)cc(C(=O)NC2CCN(CC(=O)Nc3cccc4ccccc34)CC2)c1 | i | 1.9 | 2.3 | -0.9 | 5.8 | nt | nt
Cc1ccc(S(=O)(=O)/N=C2/NC(=O)/C(=C/c3ccccn3)S2)cc1 | i | 44.6* | -15.7 | -1.3 | -3.5 | 37.3* | 10.2*
COc1ccc(C)cc1NC(=O)NNC(=O)c1cc2ccccc2cc1O | i | 58.0* | 8.4 | 6.9 | 7.0 | 41.9* | 14.6*
O=C(CC1SC(=O)N(c2ccccc2)C1=O)Nc1ccc(Br)cc1 (configuration not stated) | i | 42.1* | 29.7* | 8.6 | -4.8 | 8.8 | 8.1*
Cc1sc2ncnc(NCC3(N4CCOCC4)CCCCC3)c2c1C | i | 2.6 | -3.9 | -1.6 | 48.3 | nt | nt
Cc1nc2cc[nH]n2c(=O)c1CCc1ccccc1 | nt | 0.8 | nt | nt | nt | nt | nt
Cc1ccc(-n2ccc(=O)c(C(=O)Nc3ccc(S(=O)(=O)Nc4onc(C)c4C)cc3)n2)cc1 | ? | 59.1* | -2.8 | 0.2 | -4.6 | 46.3* | 15.9*
CC1(C(=O)NC2CCN(Cc3ccccc3)CC2)CCN1Cc1cc2ccccc2o1 (configuration not stated) | i | 2.4 | nt | 1.5 | 0.6 | nt | nt
Cc1cc(C)nc(NC(=O)/C=C/c2cccs2)c1 | i | -4.7 | 1.6 | 2.1 | -0.3 | nt | nt
CCN(CC)CCCCCCCCOC(=O)c1cc(OC)c(OC)c(OC)c1 | i | 5.5 | -1.3 | 8.8 | 1.9 | nt | nt

Bioassay records from PubChem.
